The text below walks through data of PubChem BioAssay (NCATS).

Inconclusive results are not listed. Unmarked numbers belong to inactive results. Calls of active or inactive are those of the source. Calls come from the whole dose curve; as a rule, active = well fitted inhibition curve with a large enough effect; inconclusive = small, poorly fitted or top-dose-only effect; inactive = flat fitted curve, though single readings scatter.
Potency is the fitted concentration of half-maximal effect.

The first assay has as its system P94_40. In words: qHTS profiling for inhibitors of Plasmodium falciparum proliferation (AID 504749).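 For activity, negative = inhibition: 0% = DMSO vehicle and full inhibition = artemisinin control.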 Note: nearly all actives have a fitted effect of over 60% in size. Particulars: P. falciparum in erythrocytes, SYBR Green DNA, 72 h; series mostly up to 28.7 µM; activity, negative = inhibition: at the top concentration. The procedure, abridged:
(§1)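 Fluorescence of SYBR Green-bound parasite DNA, read at 485/535 nm, served as the growth measure. Infected erythrocytes were cultured with compound 72 h; artemisinin (0.29 uM) and DMSO wells defined the normalization range.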
Consider `COC(=O)C[C@](O)(CCCC(C)(C)O)C(=O)O[C@@H]1C(OC)=C[C@]23CCCN2CCc2cc4c(cc2[C@H]13)OCO4`, for which the Potency was 0.0158 µM (active).

Take `CC=CC1=C(C(=O)O)N2C(=O)[C@H](NC(=O)[C@H](N)c3ccc(O)cc3)[C@@H]2SC1`: the “activity, negative = inhibition” value was -9.9%.

On to `COc1cc(C(=O)NS(=O)(=O)c2ccccc2C)ccc1Cc1cn(C)c2ccc(NC(=O)OC3CCCC3)cc12`, for which the Potency was 12.6 µM (active).

`C[C@H]1C[C@@H]2[C@@H]([C@@H](O)C[C@@]3(C)[C@H]2CC[C@]3(O)C(=O)CO)[C@@]2(C)C=CC(=O)C=C12`: the “activity, negative = inhibition” value was -1.94% [at 12.8 µM].

As for `O=c1[nH]c(=O)n(C2CCCO2)cc1F` (stereo unspecified), the “activity, negative = inhibition” value was 10%.

On to `CC1(C)O[C@@H]2C[C@@H]3[C@H]4C[C@@H](F)C5=CC(=O)C=C[C@]5(C)[C@@]4(F)[C@@H](O)C[C@]3(C)[C@]2(C(=O)CO)O1`, for which the “activity, negative = inhibition” value is 3.19%.

As to `Nc1ccn([C@@H]2CS[C@H](CO)O2)c(=O)n1`, the Potency entry was “inactive”.

For the molecule `CN1c2cc(O)c(N=NC(N)=O)cc2CC1S(=O)(=O)O` (stereo unspecified), the “activity, negative = inhibition” value was 8.64%.

Take `CC[C@H]1CN2CCc3cc(OC)c(OC)cc3[C@H]2C[C@@H]1C[C@@H]1NCCc2cc(OC)c(OC)cc21`: the Potency was 0.251 µM (active).

Turning to `CC(C)(C)NC(=O)[C@H]1CN(Cc2cccnc2)CCN1C[C@@H](O)C[C@@H](Cc1ccccc1)C(=O)N[C@H]1c2ccccc2C[C@H]1O`, the Potency was 11.2 µM (active).

As to `Nc1ccn([C@@H]2O[C@H](CO)[C@H](O)C2(F)F)c(=O)n1`, the Potency was 0.316 µM (active).

Take `O=C(O)CO.[NH2-].[NH2-].[Pt+2]`: the “activity, negative = inhibition” value was 6.26%.

As to `COC(=O)C1=C(C)NC(C)=C(C(=O)OCCN2CCN(C(c3ccccc3)c3ccccc3)CC2)C1c1cccc([N+](=O)[O-])c1` (stereo unspecified), the Potency was 2 µM (active).

On to `COc1c(N2C[C@@H]3CCCN[C@H]3C2)c(F)cc2c(=O)c(C(=O)O)cn(C3CC3)c12`, for which the “activity, negative = inhibition” value is -20.6%.

With `CCC1=C[C@@H]2CN(C1)Cc1c([nH]c3ccccc13)[C@@](C(=O)OC)(c1cc3c(cc1OC)N(C)[C@@H]1[C@@](O)(C(=O)OC)[C@H](OC(C)=O)[C@]4(CC)C=CCN5CC[C@]31[C@@H]54)C2`, the Potency is 1.58 µM (active).

Take `Nc1ccc(S(=O)(=O)Nc2ncccn2)cc1`: the “activity, negative = inhibition” value was 19.3% [at 12.8 µM].

The subject of another assay is PAD. The description is as above. The settings on record: P. falciparum in erythrocytes, SYBR Green DNA, 72 h; series mostly up to 28.7 µM; activity, negative = inhibition: at the top concentration. The method in brief: as §1
`COC(=O)C[C@](O)(CCCC(C)(C)O)C(=O)O[C@@H]1C(OC)=C[C@]23CCCN2CCc2cc4c(cc2[C@H]13)OCO4`: the Potency is 0.0158 µM (active).

For the molecule `CC=CC1=C(C(=O)O)N2C(=O)[C@H](NC(=O)[C@H](N)c3ccc(O)cc3)[C@@H]2SC1`, the “activity, negative = inhibition” value was -14.5%.

As to `COc1cc(C(=O)NS(=O)(=O)c2ccccc2C)ccc1Cc1cn(C)c2ccc(NC(=O)OC3CCCC3)cc12`, the “activity, negative = inhibition” value is -25.5%.

In the case of `C[C@H]1C[C@@H]2[C@@H]([C@@H](O)C[C@@]3(C)[C@H]2CC[C@]3(O)C(=O)CO)[C@@]2(C)C=CC(=O)C=C12`, the “activity, negative = inhibition” value was -17.5% [at 12.8 µM].

Regarding `O=c1[nH]c(=O)n(C2CCCO2)cc1F` (stereo unspecified), the “activity, negative = inhibition” value was 1.07%.

For the molecule `CC1(C)O[C@@H]2C[C@@H]3[C@H]4C[C@@H](F)C5=CC(=O)C=C[C@]5(C)[C@@]4(F)[C@@H](O)C[C@]3(C)[C@]2(C(=O)CO)O1`, the “activity, negative = inhibition” value is -14.7%.

As to `Nc1ccn([C@@H]2CS[C@H](CO)O2)c(=O)n1`, the Potency result was “inactive”.

With `CN1c2cc(O)c(N=NC(N)=O)cc2CC1S(=O)(=O)O` (stereo unspecified), the “activity, negative = inhibition” value was 5.27%.

With `CC[C@H]1CN2CCc3cc(OC)c(OC)cc3[C@H]2C[C@@H]1C[C@@H]1NCCc2cc(OC)c(OC)cc21`, the Potency was 0.355 µM (active).

Consider `Nc1ccn([C@@H]2O[C@H](CO)[C@H](O)C2(F)F)c(=O)n1`, for which the Potency is 0.708 µM (active).

Take `O=C(O)CO.[NH2-].[NH2-].[Pt+2]`: the “activity, negative = inhibition” value was 12.8%.

Take `COC(=O)C1=C(C)NC(C)=C(C(=O)OCCN2CCN(C(c3ccccc3)c3ccccc3)CC2)C1c1cccc([N+](=O)[O-])c1` (stereo unspecified): the Potency is 3.16 µM (active).

Regarding `COc1c(N2C[C@@H]3CCCN[C@H]3C2)c(F)cc2c(=O)c(C(=O)O)cn(C3CC3)c12`, the “activity, negative = inhibition” value is -0.18%.

With `CCC1=C[C@@H]2CN(C1)Cc1c([nH]c3ccccc13)[C@@](C(=O)OC)(c1cc3c(cc1OC)N(C)[C@@H]1[C@@](O)(C(=O)OC)[C@H](OC(C)=O)[C@]4(CC)C=CCN5CC[C@]31[C@@H]54)C2`, the Potency is 2.24 µM (active).

Consider `Nc1ccc(S(=O)(=O)Nc2ncccn2)cc1`, for which the “activity, negative = inhibition” value was 21.3% [at 12.8 µM].
